# Assay results: ChEMBL document CHEMBL4513216, “Probing the Open Global Health Chemical Diversity Library for Multistage-Active Starting Points for Next-Generation Antimalarials” (ACS Infect Dis, 2020)
# In all, about 65,000 compounds went through this assay and about 2,100 (3.2%) showed an effect of 50% or more. The median lay at about -52%. This is one part of a sample in which strong results are shown more often than they occur.
# Tested on: Plasmodium falciparum
# Assay: Screen against P. falciparum Asexual Blood Stage (ABS), at 5uM
# Assay type: functional, Dd2
# Details: tested at 5 uM
row,SMILES,INHIBITION
1,O=C(N[C@H]1CN(c2nc(CO)cs2)C[C@@H]1C1CC1)C1CCCCC1,-26.4%
2,O=C1CO[C@@H]2CN(S(=O)(=O)c3ccc(F)cc3)C[C@H]2N1,-28.2%
3,Cn1ccnc1CCNC(=O)C1CCCN(Cc2cccc(F)c2)C1 (configuration not stated),59.3%
4,Cc1csc(N2CCCN(c3cc(C)nc(C)c3C#N)CC2)n1,-45.8%
5,CNC(=O)c1cccc(CNC(C)c2ccc(F)cc2N(C)C)c1 (configuration not stated),-107%
6,CN1C[C@H](c2ccccc2)[C@H]2CN(C(=O)Cc3ccc(O)cc3)CC[C@H]21,58%
7,CC(=O)c1cc(Br)cc(F)c1OCC(=O)NC(C)C,-96.4%
8,NC(=O)c1ccccc1Oc1cnc(C2CCCN2)cn1 (configuration not stated),-95.3%
9,CC(C)c1ccc(NC(=O)Cn2cc(I)cn2)cc1,-19%
10,Cn1cc(CN2C[C@@H]3COC[C@]3(COCC3CC3)C2)cn1,-11.4%
11,CCc1cnc(N)nc1NCCN1CCCCC1,51.1%
12,O=C(NCCNc1cccnc1)C(c1cccnc1)N1CCCC1 (configuration not stated),-11.7%
13,COc1ccc(-n2cnnc2SCC(=O)N(C)C(C)C)cn1,-60.2%
14,CCc1nn(-c2cc(Oc3cc(C)ccc3C)ncn2)c(N)c1C#N,-64%
15,Cc1cnn(CCC(=O)N2CCC3(CCC(=O)N(CC4CC4)C3)CC2)c1,-49%
16,COc1cc(Cl)cc(CN2CCCC(N3CCOCC3)C2)c1OC (configuration not stated),-126%
17,CCC(=O)N1CCC2(CC1)COc1ccccc1S(=O)(=O)N(C)C2,-29.3%
18,Cc1cc(-c2c[nH]nc2C2CCCCN2C(=O)c2ccccc2)on1 (configuration not stated),-6.99%
19,COCCN1C[C@@H]2CN(S(=O)(=O)c3cccs3)C[C@@H]2C1=O,-43.2%
20,Nc1cc(-c2c[nH]nc2C2CCN(C(=O)C3CCCC3)C2)ccn1 (configuration not stated),-27.3%
21,Cc1cccc(CC(=O)N2CCCC(c3n[nH]c4nccnc34)C2)c1 (configuration not stated),-9.5%
22,CC(C)Oc1ncnc2c1CCN(Cc1ccoc1)CC2,31.6%

row,SMILES,INHIBITION
1,Cc1nc[nH]c1CN1CCCC12CCN(c1nc3ccccc3s1)CC2,24.2%
2,NC(=O)c1cccc(C2CCN(c3ncccn3)CC2)n1,-58%
3,Cc1ccc(C(C(=O)NCCN2CCC(CO)CC2)N(C)C)cc1 (configuration not stated),-9.75%
4,COc1ccc(OCc2sc(C3(O)CCCNCC3)nc2C)cc1 (configuration not stated),14.8%
5,CCC(CNC1CCN(C(C)=O)CC1)Oc1cccc(C)c1 (configuration not stated),53.2%
6,Cc1noc(C)c1CN1C(=O)[C@@H]2CC[C@H]1CN(Cc1cccnc1N)C2,-49.1%
7,Cc1cc(-c2cnc(NC3CC3)nc2-c2ccoc2C)on1,-62%
8,CC(C)CN1C(=O)C[C@@H]2[C@@H]1CCN2Cc1cccc(C#N)c1,-105%
9,O=C(CCN1CCCC1)N1CC[C@@H](c2ccc3ccccc3c2)[C@H](O)C1,65.1%
10,c1cc(CNCC2CNc3ccnn3C2)cc(OC2CCCC2)n1 (configuration not stated),-58.6%
11,O=C(NCCCN1CCCCCC1=O)c1n[nH]c(=O)c2ccccc12,-16.5%
12,O=C(NCc1cccnc1)[C@H]1CC[C@@H]2[C@@H](CCN2c2ncccn2)O1,41.4%
13,Cc1nn(C)c(Cl)c1C1CCCN1CC(=O)NC1CCCC1 (configuration not stated),13%
14,CC(C)c1cccc(S(=O)(=O)NCCCN2CCC(O)CC2)c1,34.2%
15,Oc1cccc(CNC2CCN(CCc3ccncc3)CC2)c1,-18.8%
16,CC(Cn1ccnc1)NC(=O)C1(c2ccc(F)cc2)CC1 (configuration not stated),-96.5%
17,CC(C)n1c(=O)c2ccccc2n(CCN(C)C)c1=O,36.1%
18,Fc1ccc(CN2CCCN(Cc3cscn3)CC2)cc1,43.6%
19,Cc1ccc(CC(=O)NCC(O)c2cccc(C(F)(F)F)c2)cn1 (configuration not stated),-58.1%
20,Cc1cccc(C(C)C)c1NC(=O)CN(C)C(C)c1nccs1 (configuration not stated),10.7%
21,CN1CCCC1CNC(=O)CCOc1ccc(Cl)cc1 (configuration not stated),67.9%
22,Cc1cnc(NC(=O)c2csc(NCC(C)C)n2)s1,-175%

row,SMILES,INHIBITION
1,Clc1cc(CN2CCCC2Cn2cncn2)c2ncccc2c1 (configuration not stated),2.88%
2,O=C(N1CCSCC1)C1(O)Cc2ccccc2C1,-41.2%
3,Cc1nnc(NCc2ccccc2Cl)c(C#N)c1C,6.46%
4,CC(=O)c1cccc(OCCCC(=O)NCC2CCCN2C)c1 (configuration not stated),3.79%
5,CN(CCc1ccccc1)Cc1c(C2CCOCC2)[nH]c2ncccc12,-22.4%
6,COc1ccc(-n2cccn2)c(CN2CCC3(CCCNC3)C2)c1 (configuration not stated),68.3%
7,CS(=O)(=O)N1CCC2(CC1)CC(NCC1CC1)c1ccccc12 (configuration not stated),48.3%
8,COc1cc(N2CCCC3(CCN(c4cccnc4)C3=O)C2)ncn1 (configuration not stated),-14.1%
9,CCc1nccn1CC(=O)Nc1cccc(N2CCCC2)c1,-50.9%
10,COc1cc(Oc2cnc3ccccc3n2)ccc1CN1CCCC1,59%
11,O=C(c1ccncc1F)N1Cc2nc(CN3CCCCC3)oc2C1,-21.6%
12,c1cc(CN(CCCn2ccnc2)Cc2ccoc2)ccn1,-27%
13,CCOc1nnc(CN2CCN(CCOC)CC2)s1,-108%
14,CC(=O)N1CC2(CCN(Cc3ccc(Cl)cc3)C2)Cc2ccccc21 (configuration not stated),9.12%
15,CCN(CC)S(=O)(=O)N(Cc1ccccn1)Cc1ccccc1C,-6.79%
16,CC(C)N1CCc2[nH]nc(C(=O)N3CCOCC3)c2C1,55.6%
17,Cc1cc(N2CCCC2)nc(CNS(=O)(=O)Cc2ccccc2)n1,-63.1%
18,O=C(NC1CCCC1)O[C@H]1COCCN(c2nc3ccccc3o2)C1,-59.6%
19,CN1CCCCC1C(=O)N1CCN(c2ccccc2C#N)CC1 (configuration not stated),11.5%
20,CN(Cc1nc2ccccc2o1)CC1CCCN1c1cccnn1 (configuration not stated),69.3%
21,O=C(c1cccnc1)N1CCN2C[C@H](OCc3ccccc3)C[C@H]2C1,-19.2%
22,Cc1c[nH]nc1C1CCCN1Cc1ncc[nH]1 (configuration not stated),34.9%

row,SMILES,INHIBITION
1,Cc1cc(C)n(CC2CCCN2C(=O)c2ccc3c(c2)COC3)n1 (configuration not stated),-101%
2,CC(=O)N1CC2(CCCN(Cc3ccc(Cl)cc3)C2)Cc2ccccc21 (configuration not stated),-0.688%
3,CNS(=O)(=O)CCCN1CCCN(Cc2ccccc2)CC1C (configuration not stated),59.7%
4,OC[C@@H]1CCCN1c1nccc(-c2c[nH]nc2-c2ccncc2)n1,68.3%
5,CSCc1cc(F)ccc1CNC(=O)N1CCCC(CO)C1 (configuration not stated),-126%
6,NC(=O)c1nc2c(s1)CCN(C(=O)Nc1cccc(Cl)c1)CC2,-91.8%
7,Cc1cccc(CNC2CCCc3c2cnn3C)c1 (configuration not stated),-37.4%
8,COc1ccc(CC2CN(C3CCSCC3)CCO2)cc1 (configuration not stated),-96.7%
9,COc1cc(CNCC2CNc3ccnn3C2)ccn1 (configuration not stated),-129%
10,Cc1cc(C)c(CNC(=O)c2ccc3c(c2)CCC3)c(=O)[nH]1,-48.6%
11,CCCc1noc(CN2CCN(CCO)CC2)n1,50.5%
12,COc1cc(CNCc2ccc(NC(=O)NC(C)C)cc2)cc(OC)c1,-65.3%
13,CN1C(=O)CC[C@@H]2[C@H]1CCN2S(=O)(=O)c1cccs1,47.1%
14,CC1CCCN(CCNC(=O)c2scnc2Cl)C1 (configuration not stated),-37.9%
15,Cn1cc(CN2CC[C@@H]3[C@@H]2CCN3Cc2ccc3c(c2)OCO3)cn1,-88.4%
16,Cc1ccccc1-c1cncc(C2CCN(C)CC2)n1,-69.9%
17,Cc1n[nH]c(C)c1C1COCCN1c1ncnc2sccc12 (configuration not stated),-34.7%
18,CCCN1CCC(NC(=O)c2csc(C)c2-c2ccccc2)CC1,28.9%
19,COCc1cc(O)nc(C2CCCN(Cc3ccc(OC)cc3)C2)n1 (configuration not stated),-29.3%
20,O=C(NCCc1ccccc1F)NCC(O)c1cccc(F)c1 (configuration not stated),-156%
21,CN(C)C(=O)c1cccc(CN2CCN(CCO)CC2)c1,61%
22,N#Cc1c(Cl)nsc1NCCCN1C(=O)COc2ccccc21,58.1%

row,SMILES,INHIBITION
1,Cc1ccnc(NCc2cn3nc(C)sc3n2)n1,-114%
2,Cc1cccc2cc(CO)c(N3Cc4cnc(C(C)(C)C)nc4C3)nc12,66.5%
3,COC(=O)c1cccnc1N1CCC(Oc2cccc(F)c2)CC1,-23.9%
4,Cc1nc(C)n(CC2CCCCN2Cc2nc(-c3ccoc3)no2)n1 (configuration not stated),-49.9%
5,CC(=O)Nc1ccc(CN2CCCC(c3cc4ncccc4[nH]3)C2)cc1 (configuration not stated),42.3%
6,CCCC(=O)N(CCCN1CCOCC1)c1nc2c(Cl)cccc2s1,-1.93%
7,Cc1cc(C)n(CC(C)NCCN2CCc3ccccc32)n1 (configuration not stated),54.7%
8,CN(Cc1ccoc1)C(=O)CN1C(=O)OC(C)(C)C1=O,-47.7%
9,Cc1ccc(C2(O)CCN(C(=O)CCn3ccc(=O)[nH]c3=O)CC2)nc1,-56.8%
10,CCC(C)NC(=O)NCCC(=O)N1CCN(c2ccccn2)CC1 (configuration not stated),-15.2%
11,CCc1ccc(CN(CCCn2ccnc2)Cc2ccc(C)s2)o1,21.9%
12,c1ccc(CN2CCCC2)c(CNc2cncc3nnnn23)c1,61.4%
13,COCC1c2nnn(C)c2CCN1C(=O)CCc1cccc(OC)c1 (configuration not stated),-85.3%
14,CCN(CC1CN(Cc2cccc(C#N)c2)CCO1)c1cccnn1 (configuration not stated),-83.6%
15,Cc1ccccc1N1CCCN(C(=O)CC2CN(C(C)C)CCO2)CC1 (configuration not stated),11.3%
16,CO[C@@H]1CCN(Cc2ccoc2)[C@H]1Cc1ccccc1,61.4%
17,OC1(CN2CCCC2)COCCN(c2cc(C(F)(F)F)ccn2)C1 (configuration not stated),-53.6%
18,Cc1cc(C(=O)N2CCCCC2C)ccc1NC(=O)N1CCOCC1 (configuration not stated),-137%
19,CCS(=O)(=O)N1CC(=O)N(Cc2ccccc2OC)CC(O)C1 (configuration not stated),-105%
